The whole screen tested about 69,000 compounds, of which about 8,600 (12%) showed an effect of 50% or more. The entries come from a sample that favours strong results as a whole.

The subject of the experiment is Plasmodium berghei. Nature of the experiment: Screen against P. berghei liver stage (PbLuc), transformed with Luciferase, at 10uM. The following applies: tested at 10 uM. Format: functional, HepG2.
In the case of `COCCN1CCC2(CC1)CN(C(=O)C1CC1)c1ccc(F)cc12`, the INHIBITION is 34.6%.

On to `OCC1CCCN(c2ncnc3c2Cc2ccccc2OC3)C1` (stereo not given), for which the INHIBITION turned out to be 32.1%. Next, `CCN(CC)S(=O)(=O)N(Cc1ccccn1)Cc1ccccc1C`: 61.3%; `COc1ccc2c(c1)CN(CC(=O)NC1CCCC1)CC2`: -2.48%. In the case of `O=C(Cc1cccs1)NCC1(O)CCSC1` (stereo not given), the INHIBITION was 54.8%. Take `Cc1ccc(N2CC[C@@H]3O[C@@H](COCc4cccnc4)CC[C@@H]32)nn1`: the INHIBITION is listed as 4.02%. Next, `Cc1ccc(CN2C[C@@H]3[C@@H](C(=O)NCC(C)C)CCS(=O)(=O)[C@@H]3C2)cc1`: -36.9%. Take `Cc1nc(C2CCCN(C(=O)Cn3ccccc3=O)C2)sc1C` (stereo not given): the INHIBITION was found to be 25.6%. As for `CS(=O)(=O)N1CCCC1c1ccnc2nccn12` (stereo not given), the INHIBITION was found to be 10.3545%. Take `Cc1cnn(CCNCc2csc(-c3ccccc3)n2)c1`: the INHIBITION is listed as 34.75%.

Take `COc1ccc(-c2nnsc2C(=O)N2CCSCC2)cc1`: the INHIBITION is given as 26.4%. Take `CC(C)CN1C(=O)C2(CCN(Cc3ccc(F)cc3)C2)c2ccccc21` (stereo not given): the INHIBITION was 38.2%. As for `CN1CCCc2ccc(S(=O)(=O)NC(=O)C3CC=CC3)cc21`, the INHIBITION came out at 75.4%. As for `CN(Cc1nnc(C2CC2)n1C)C1CCN(CCc2ccncc2)C1` (stereo not given), the INHIBITION is -11.2%. `CS(=O)(=O)N1CCO[C@@H]2CN(C(=O)N3CCCC3)CC[C@@H]2C1`: the INHIBITION is given as 43.9%. Next, `CCc1c(C)n(CC(C)=O)c2nc3ccccc3n2c1=O`: 4.66%; `Cc1nc(C)c(C(=O)N2CCc3nnc(C4CCCN4C)n3CC2)s1` (stereo not given): -14.6%; `Cc1nc(Nc2nccs2)cc(C2CN(C(C)C)C2)n1`: -17.9%.

Regarding `O=C1NCC2(CCCN(Cc3ccc(Cl)s3)C2)Oc2ccccc21` (stereo not given), the INHIBITION is given as 43.7%.

As to `Cc1cccc(N2CCC(NCc3cnc(C4CCC4)s3)CC2)n1`, the INHIBITION stood at 36.5%.

For `CN(CCCc1cnn(C)c1)Cc1cc2n(n1)CCCN(C)C2`, the INHIBITION is on record as 65.7%.

For `COCC1CN(S(=O)(=O)C2CC2)Cc2ncn(CC3CC3)c21` (stereo not given), the INHIBITION was determined as 51%. Next, `Cc1cc(C)n(CC2CCCN2C(=O)c2cnc3n[nH]c(C)c3c2)n1` (stereo not given): 13.6%. Next, `Cc1ccc(NC2CCN(C(=O)c3cscn3)CC2)nn1`: -77.1%. Next, `c1cc(CNCC2Cn3nncc3CO2)ccn1` (stereo not given): 29.8%; `COc1cccc(C2CCCN2CCCNS(C)(=O)=O)c1` (stereo not given): 15.3%; `Cc1ccccc1-c1cc(CC2(C(=O)O)CCOCC2)on1`: -21.4%. In the case of `O=C1CO[C@@H]2CN(CC3CC3)C[C@H]2N1Cc1cccc(F)c1`, the INHIBITION is 75.4%. Take `Cc1ccc(N(CC(=O)N2CCCCC2)C(=O)C2COCCO2)cc1` (stereo not given): the INHIBITION is 11.6%. Then `Cc1cnn(CC(C)NCc2nc(-c3ccccn3)no2)c1` (stereo not given), with 56.1%. Next, `FC(F)(F)c1ccnc(N2CCCN(Cc3ccccn3)CC2)n1`: -1.7%; `CN(CCc1noc(C2CC2)n1)C(=O)CCc1cc2n(n1)CCCNC2`: 46.6%; `Cc1nn(C)c(Cl)c1C1CCCN1C(=O)c1ccnc(N(C)C)c1` (stereo not given): -65.3%.

For the molecule `O=C(CCOc1ccc(Cl)cc1)NCCCn1cccn1`, the INHIBITION turned out to be 48.8%. Next, `CCOCC(=O)N1C[C@@H]2CC[C@H]1CN(C(=O)c1ccncc1)C2`: -30.7%; `Cc1cn[nH]c1C1COCCN1C(=O)c1ccc2c(c1)CCCC2` (stereo not given): -6.88%. Consider `Cc1ccc2nc(-c3nc4c([nH]3)CC(C)(C)CNC4=O)cn2c1`, for which the INHIBITION came to 16.9%. Then `CN(CCCc1cnn(C)c1)Cc1cc2n(n1)CCCNC2`, with 49.4%; and `CC(=O)Nc1ccc(Cl)c(C(=O)N(C)C(C)c2nccs2)c1` (stereo not given), with 61%; and `COCCNc1cc(-c2ccccc2S(N)(=O)=O)c2cc[nH]c2n1`, with 23%. On to `Cc1cnc2[nH]c(C(F)(F)F)c(CN3CCOCC3)c2c1`, for which the INHIBITION worked out at -0.232%. In the case of `CN(C)[C@@H]1CN(C(=O)c2cc3ccc(F)cc3[nH]2)C[C@H]1O`, the INHIBITION is listed as 18.15%. For the molecule `Cc1nccn1C1CCCN(C(=O)COCC2CC2)C1` (stereo not given), the INHIBITION is 22.9%.

For `CN(Cc1nc(C2CC2)no1)C(=O)c1cccc(CC2CCNCC2)c1`, the INHIBITION is given as 59.7%.

On to `O=C(CCN1CCN(c2ccc3nncn3n2)CC1)NC1CCCC1`, for which the INHIBITION worked out at -51.5%.

With `O=C(Nc1ccc(-c2csnn2)cc1)NC(CCO)C1CC1` (stereo not given), the INHIBITION is 6.11%. For the molecule `COc1ccc(Cl)c(-c2noc3ncn(CCC(=O)O)c(=O)c23)c1`, the INHIBITION is 25.9%. Regarding `O=C1C(NS(=O)(=O)c2ccc(F)cc2)CCN1Cc1ccccc1` (stereo not given), the INHIBITION was 23.5%.

With `Cc1noc(C(C)N2CCc3[nH]c4ccc(Cl)cc4c3C2)n1` (stereo not given), the INHIBITION was 28.7%. With `Fc1ccccc1CC1CCN(Cc2ccccn2)CC1`, the INHIBITION came to 45.2%. Next, `O=C1CC(NCc2cnc(N3CCCC3)nc2)CN1c1ccccc1` (stereo not given): 43.9%. Next, `Cc1c(C2N3CC4(C(C)C)CN2CC(C(C)C)(C3)C4=O)[nH]c(=O)[nH]c1=O` (stereo not given): 54.3%; `Cc1ccc(CNCC2CNc3cc(C)nn3C2)cn1` (stereo not given): 33.35%.

As for `O=C(O)c1ccccc1-c1ccc(CN2CC(O)C2)cc1`, the INHIBITION is -13.7%. Regarding `CN(C)C(=O)CN1CC[C@H]2CN(C3CCOCC3)C[C@@H]2C1=O`, the INHIBITION came to 30.9%. Then `NC(=O)C1CN(C(=O)Nc2ccccc2Oc2ccccc2Cl)CCO1` (stereo not given), with -67.7%. Then `Cc1ccc(-c2nc(C(=O)N3CCOCC3)cs2)c(C)c1`, with -3.85%; and `NC(=O)c1cnn2c(C3CCCN(C4CCOCC4)C3)ccnc12` (stereo not given), with 10.51%; and `CC1=CC(C)(C)N(CN2C(=O)c3ccccc3C2=O)c2ccc(C)cc21`, with 67.4%.

Turning to `CC(C)c1nc(-c2cc(C(=O)N3CCN(C)CC3)c3ccccn23)cs1`, the INHIBITION turned out to be 10.5%. For the molecule `Cc1cc(C)c(CNc2nc3ccccc3cc2CO)c(=O)[nH]1`, the INHIBITION is 55.8%.

Turning to `Cc1nccn1-c1cccc(C2CCCN(C3CCCCC3)C2)n1` (stereo not given), the INHIBITION was found to be 11.4%. Then `CC1CCN(CC(O)CNc2ccc(Cl)cn2)CC1` (stereo not given), with 35.6%.

For `CCN(CC)C(=O)c1ccn(COc2ccc(F)cc2F)n1`, the INHIBITION is -3.93%. Then `CN(C)CC1CN(Cc2coc(-c3cccc(F)c3)n2)CCO1` (stereo not given), with 11.2%; and `CCN(C)C1COC2(CCN(C(=O)c3ccc4[nH]ccc4c3)CC2)C1` (stereo not given), with -12.2%. In the case of `Cc1ocnc1C(=O)N(C)[C@@H]1CC[C@@H](Oc2ccccc2)[C@@H]1O`, the INHIBITION was 16.2%. As to `Nc1nccc(N[C@H]2CN(CC(=O)NC3CCCCC3)C[C@@H]2C2CC2)n1`, the INHIBITION came out at 56.2%. Take `CN1CCN(C(=O)c2n[nH]c3c2CN(C2CCOC2)CC3)CC1` (stereo not given): the INHIBITION worked out at 22.3%.

With `Cc1c(C(=O)N2CCNC(=O)C2)sc2nc[nH]c(=O)c12`, the INHIBITION was 20.6%. As for `Cc1ncsc1-c1nnc(C2CCN(Cc3ccccc3F)CC2)o1`, the INHIBITION came out at 59%. As for `CNS(=O)(=O)c1ccc(C)c(C(=O)NCCNc2ncccn2)c1`, the INHIBITION was -7.81%. Then `CCN(C)c1nccc(N2CCN[C@H]3CS(=O)(=O)C[C@H]32)n1`, with 40.9%; and `O=c1[nH]nc(-c2cccs2)c2sc(N3CCOCC3)nc12`, with -29.5%; and `O=C(NCCN1CCOCC1)c1ccc(-n2ccc3ccccc32)s1`, with 63.2%. On to `CC(C)Cc1nc(NC(=O)c2cc(-c3cccnc3)n[nH]2)n[nH]1`, for which the INHIBITION is 40.1%. Consider `COc1ccccc1OCCCc1cncc(C(N)=O)c1`, for which the INHIBITION turned out to be 80.2%. `CN1CCC2(COCCN(Cc3cccc(C#N)c3)C2)C1` (stereo not given): the INHIBITION is 89.6%.

Turning to `CC(=O)N1CCCCC12CCCN(Cc1ccco1)C2` (stereo not given), the INHIBITION was 28.4%. Then `COCCN(CC1CC1)c1nc(CCN)nc2sc(C)c(C)c12`, with 65.3%. With `Cc1ccc(N2CCO[C@H]3CN(Cc4cc(C)on4)CC[C@H]3C2=O)cn1`, the INHIBITION came out at 48.6%. Regarding `CNC(=O)C1CCCCN1C(=O)c1n[nH]c(=O)c2ccccc12` (stereo not given), the INHIBITION is reported as 8.53%. As to `Cc1ccccc1CSc1nc(N)cc(N2CCCC(O)C2)n1` (stereo not given), the INHIBITION amounted to 15.2%. Consider `Cc1nc(CCNC(=O)N2CCC(Cc3cnn(C)c3)C2)cs1` (stereo not given), for which the INHIBITION is reported as -4.74%. Take `Cn1cncc1CN1CCCC1c1cncc(Oc2ccc(F)cc2)n1` (stereo not given): the INHIBITION is 67.7%. Then `Cc1cc(CNCC2(O)CCOCC2)ccc1Br`, with 54.4%. Next, `Cc1ccc(-c2ccnc(N(C)CC3CCCN3C)n2)c(C)n1` (stereo not given): 10.6%; `Cc1cccc(CN2C[C@@H]3CN(C(=O)C4CC=CC4)C[C@@H]3C2=O)n1`: 14.9%. `Cc1csc(CNC(=O)Nc2ccc3c(c2)OCO3)n1`: the INHIBITION is recorded as -51.9%. Next, `O=C(NCCC1COc2ccccc2O1)c1ccc(-c2cn[nH]c2)nc1` (stereo not given): 48.9%. Next, `CCC[C@H]1CN(Cc2nccn2C)C[C@@H]1NC(=O)C1(COC)CCC1`: 31.2%; `CCOCCCC(=O)NCc1ccc(N2CCCCC2)cc1`: 42.7%; `COc1cccc(C2CCCN2C(=O)NCCCn2cccn2)c1` (stereo not given): 45.7%.

Turning to `CC(=O)Nc1ncc(S(=O)(=O)Nc2cccc(C)c2)s1`, the INHIBITION is 27.5%. Regarding `Cc1cc(C(=O)NCCc2nc3c(s2)CCCC3)n(C)n1`, the INHIBITION is 68%. For `CCN1CCN(c2ccc(C(=O)NCCn3ccnc3)cc2F)CC1`, the INHIBITION is 38.8%. Then `CCn1nc(C)c(C(C)NC(=O)c2cnc(N(C)C)nc2C)c1C` (stereo not given), with 10.3%; and `Cc1ccc(C(=O)NC2CCN(C(=O)NCc3ccccn3)CC2)o1`, with -4.16%.

As for `Cc1nc(CCNC(=O)C2CC(=O)N(C(C)C)C2)sc1C` (stereo not given), the INHIBITION was 22.3%. Then `Cc1ncccc1-c1cc2cccnc2n1CCCNC(=O)C(C)(C)C`, with 27.6%. With `COCCN(CCN(C)C)C(=O)NC1CC1`, the INHIBITION came to 7.25%. Then `COc1ccc2c(c1)C1(CCNCC1)CC2NC1CC1` (stereo not given), with 94.6%. For the molecule `Cc1ccsc1CN1CCn2c(COc3cccnc3)cnc2C1C` (stereo not given), the INHIBITION was found to be 65.7%.

In the case of `O=S(=O)(CCN1CCCCC1Cn1cccn1)c1ccccc1` (stereo not given), the INHIBITION is 25.8%. As to `CC(C)CC(NC(=O)c1cccs1)c1nc2cccnc2n1C` (stereo not given), the INHIBITION was found to be -11.4%. Turning to `CC(C)Cc1cc(CN2C[C@@H]3CC[C@H]2CN(Cc2cscn2)C3)n[nH]1`, the INHIBITION is recorded as 39.9%. Next, `c1cncc(COC[C@@H]2CCC[C@]23CNCCO3)c1`: 22.2%; `Cc1ccc(OCC(=O)Nc2ccc(S(C)(=O)=O)cc2)cc1C`: 59.4%; `Cc1ccc(CC(=O)N2CCN(CC(O)c3ccccc3)CC2)cn1` (stereo not given): 42.7%. Next, `Cc1ccc(CNc2ccccc2SCCC(N)=O)s1`: 39.7%.

On to `O=C(CCc1ccccc1)C1CCCN(C(=O)c2cncc(Cl)c2)C1` (stereo not given), for which the INHIBITION is given as 42.5%. Regarding `COc1cc(N2CC[C@@H](O)[C@@H]2Cc2ccccc2)ncn1`, the INHIBITION was found to be 92.8%. Take `O=c1[nH]c2cn(-c3cccc(F)c3)c(=O)n2n1Cc1ccccc1Cl`: the INHIBITION stood at 20.6%.

For `O=C([C@@H]1CCO[C@@H]2CCN(Cc3ccsc3)C[C@@H]21)N1CCCC1`, the INHIBITION is given as 38.1%. Then `CCOC(=O)CCNC(=O)c1nc(OCC)ccc1Cl`, with 6.285%.

The record behind these values is ChEMBL document CHEMBL4513216, “Probing the Open Global Health Chemical Diversity Library for Multistage-Active Starting Points for Next-Generation Antimalarials” (ACS Infect Dis, 2020).
